An excerpt weighted towards active compounds, which were near 12% of everything screened.
Sfp inh – qHTS Assay for Inhibitors of Bacillus subtilis Sfp phosphopantetheinyl transferase (PPTase). Potency, µM, for inactives: largest response in the series, negative = inhibition, usual class: inhibitors. Biochemical Sfp PPTase activity, qHTS. 310,000 tested, 3.5% active. AID 1490, 2009;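 note: the enzyme is Sfp with the accession as filed and its product quenches rhodamine fluorescence; 0% = enzyme reaction without inhibitor and -100% = no enzyme wells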
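Compounds were incubated with enzyme (final 15 nM) for 15 min at room temperature before substrate addition started the reaction. Fluorescence at 525 nm excitation, 598 nm emission was recorded immediately and after 30 minutes.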
JMJD2A Tudor inh – qHTS Assay for Inhibitors of JMJD2A-Tudor Domain; Lysine-specific demethylase 4A (Homo sapiens), O75164; AlphaScreen JMJD2A-Tudor / H3K4me3 peptide binding; Potency, µM (top dose mostly 114 µM), inactives show top-dose activity change, negative = inhibition, usual class: inhibitors; 390,000 tested, 4.4% active; note: % is set by controls: 0 for no effect and ±100 for the full control effect; nearly all actives have a fitted effect of over 50% in size
L3MBTL1 block – qHTS Assay for the Inhibitors of L3MBTL1; Lethal(3)malignant brain tumor-like protein 1 (Homo sapiens), Q9Y468; AlphaScreen L3MBTL1–H3K9me1 peptide binding; Potency, µM (titrated, usually from 57.1 µM), for the others: at the top dose activity, negative = inhibition, most hits filed as inhibitors; 230,000 tested, 0.66% active; AID 485360, 2010; note: % is set by controls: 0 for no effect and ±100 for the full control effect; nearly all actives have a fitted effect of over 60% in size
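Displacement of a biotinylated histone H3(1-15) peptide monomethylated at Lys9 (75 nM) from L3MBTL1 (50 nM) was measured by AlphaScreen after a 30 min room-temperature compound incubation; cefsulodin titration served as intraplate control.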
BAZ2B block – qHTS Assay for Inhibitors of BAZ2B; Bromodomain adjacent to zinc finger domain protein 2B (Homo sapiens), Q9UIF8; AlphaScreen BAZ2B-H3K14Ac peptide displacement; Potency, µM (titrated, usually from 114 µM), for the others: at the highest dose activity change, negative = inhibition, usual class: inhibitors; 360,000 tested, 4.4% active; note: % is set by controls: 0 for no effect and ±100 for the full control effect; nearly all actives have a fitted effect of over 60% in size
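BAZ2B 50 nM plus b-H3(5-23)K14Ac 50 nM, PBS pH 7.4/0.01% Tween-20, 30 min RT; compound added (max 110 uM), 30 min RT; streptavidin donor/Ni-chelate acceptor beads 10 ug/mL final, 20 min dark; AlphaScreen read.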
G9a inh – qHTS Assay for Inhibitors of Histone Lysine Methyltransferase G9a | Histone-lysine N-methyltransferase EHMT2 (Homo sapiens), Q96KQ7 | G9a H3K9 monomethylation, AlphaScreen, 2 h | Potency, µM (top dose mostly 102 µM), for the others: top-dose activity, negative = inhibition, actives largely listed as inhibitors | 350,000 tested, 8.8% active | AID 504332, 2011; note: % is set by controls: 0 for no effect and ±100 for the full control effect; nearly all actives have a fitted effect of over 75% in size
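G9a (20 nM) was preincubated 15 min with compound, then reacted 2 h at room temperature with 500 nM biotin-H3K9 peptide and 20 µM SAM. Monomethyl-H3K9 detected by AlphaScreen using anti-H3K9me1 antibody.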
HP1b chromo inh – HTS for Inhibitors of HP1-beta Chromodomain Interactions with Methylated Histone Tails. Potency, µM (highest dose often 114 µM), for inactives: at the top dose activity change, negative = inhibition, most hits filed as inhibitors. 390,000 tested, 0.56% active. Chromobox protein homolog 1 (Homo sapiens), P83916. AlphaScreen HP1-beta / biotin-H3K9me3 peptide binding; note: nearly all actives have a fitted effect of over 70% in size
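AlphaScreen: HP1-beta (50 nM) preformed 30 min with biotin-H3(1-18)K9me3 peptide (50 nM) in PBS pH 7.4, 0.01% Tween-20. Compound added for 30 min at RT, then streptavidin donor/nickel chelate acceptor beads (10 ug/mL) for 30 min.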
Active calls of the source: *; ? = inconclusive; . = not tested or not shown; [ ] = remark or other dose. Calls come from the whole dose curve; as a rule, active = well fitted curve in the direction sought with a large enough effect; inconclusive = small, poorly fitted or top-dose-only effect, or another doubt; inactive = no such curve, though single readings can be large; an effect the other way counts as inactive or inconclusive. Potency is the fitted concentration of half-maximal effect.

SMILES | Sfp inh | JMJD2A Tudor inh | L3MBTL1 block | BAZ2B block | G9a inh | HP1b chromo inh
COc1ccc(CC(=O)NCc2ccc3c(c2)CCN3C(=O)c2ccc(Cl)cc2)cc1OC | . | ? | . | -17% | -8%[59 µM] | 21%
CCC1(C(=O)OC)NC(c2ccco2)C2C(=O)N(c3ccc(F)cc3)C(=O)C21 (stereo not given) | -10% | -19% | -6% | -22% | 45µM* | 29%
O=C(O)c1ccc(CSc2nnnn2-c2ccc(F)cc2)cc1 | 14% | -10% | . | -1% | -12% | -7%
CCOc1ccc(C(=O)N2CCC(c3nc4ccccc4o3)CC2)cc1 | . | -18% | . | -5% | -7%[59 µM] | 9%
CCN1C(=O)/C(=C2/C=Cc3ccccc3N2C)OC1=S | -19% | -25%[11.4 µM] | . | -29% | 20µM* | 6%
Clc1ccccc1-c1nnc(-c2ccccc2Cl)o1 | 1% | 69% | 26%[11.4 µM] | 115% | 89%[59 µM] | 90%
CCOC(=O)CNC(=O)O[C@@H]1C(=O)c2cc(Br)ccc2O[C@H]1c1ccc2c(c1)OCO2 | -12% | . | . | . | . | .
COc1ccc(N2CCN(Cc3nc4c(c(=O)[nH]c(=O)n4C)n3Cc3ccccc3F)CC2)cc1 | . | -8% | . | -24% | -11%[59 µM] | 39%
Cc1ccc(S(=O)(=O)Nc2nsc(N)n2)cc1 | 35µM* | 2% | 5% | -6% | 32µM* | 5%
COC(=O)c1ccc(CSc2nc3scc(-c4cccs4)c3c(=O)[nH]2)o1 | 56µM* | 45µM* | ? | . | ? | 4%
C[C@@H]1NC(=O)c2cc([N+](=O)[O-])cc(I)c2OCC[C@@H](C(N)=O)NC(=O)[C@H](CCC(=O)O)NC1=O | -8% | . | -8% | ? | 28µM* | .
COc1ccc(Nc2nc(N)c([N+](=O)[O-])c(N3CCOCC3)n2)cc1 | -1% | ? | -11% | ? | ? | 22%
O=C(CSc1ccccn1)Nc1ccc(F)c([N+](=O)[O-])c1 | 9% | -3% | -4% | -20% | 6% | 11%
CCCCn1c(SCC(=O)c2ccc3c(c2)OCCO3)nnc1-c1ccoc1C | -13% | ? | . | 89µM* | ? | -3%
CCCn1c(SCc2ccc(Cl)cc2)nc2c1c(=O)[nH]c(=O)n2C | 8% | -3% | 0% | -9% | 50µM* | 9%
S=C(NCCc1ccccc1)NCCc1ccccc1 | 11% | -20% | 0% | -7% | -1%[59 µM] | 11%
COc1ccc(S(=O)(=O)c2nnn(-c3ccc(C)c(Cl)c3)c2C)cc1 | . | -14% | . | -3% | -36%[59 µM] | 24%
COc1ccc(S(=O)(=O)NC(C)(C)CO)cc1-c1nnc2c3ccccc3c(C)nn12 | . | -12% | . | 2% | 0%[59 µM] | 35%
CCOC(=O)c1coc(CNC(=O)c2c(C)oc3c2CCCC3)c1 | -1% | -27% | -4% | ? | 56µM* | -1%
CCc1nnc(SCC(=O)Nc2cc(Cl)c(OC)cc2OC)c2cc3oc(C)cc3n12 | . | -3% | . | -13% | -16%[59 µM] | 37%
Fc1ccccc1Sc1ccccc1CNC1=NCCN1 | -12% | ? | 23% | -10% | 7.1µM* | ?
Cc1cc2c(s1)c1cnn(Cc3c(F)ccc(C)c3F)c(=O)c1n2C | . | -33% | . | . | . | .
Cc1ccccc1C(=O)Nc1sc(C)c(C)c1C(=O)c1ccccc1 | 32µM* | ? | -15% | ? | 10µM* | ?
Cc1cccc(/C=N/NC(=O)c2cccc(Cl)c2)n1 | 4% | -23% | . | 16% | 22% | -1%

Bioassay records: PubChem BioAssay, National Center for Advancing Translational Sciences (NCATS)
